The list is not random: actives were taken first. Their share in the collection is about 6.9%.
MCF10A rerep = DNA re-replication induction in MCF 10a cells; MCF 10A DNA re-replication, Hoechst nuclear intensity, 48 h; Potency, µM (series often up to 46.1 µM), inactives show at the highest dose activity, positive = re-replication, hits mostly activators; 2.9% of 350,000 active; also: potency is read from the fitted curve at half-maximal effect; % of control where 0% means no effect; nearly all actives have a fitted effect of over 50% in size
Giardia killer = Giardia lamblia killing; Giardia lamblia trophozoite viability; activity change, % at 7.66 µM, hits read low; 0.15% of 340,000 active; AID 540267; in the data active = activity change below about -80%; inconclusive = between about -30% and that limit;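 also: parasites exposed to compound for two days anaerobically before the ATP read; % is scaled to controls: 0 for no effect and ±100 for the full control effect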
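Viability, read as ATP luminescence: trophozoites at 100 cells/well, compound added, 48 hrs anaerobic at 37 deg C, then 15-30 min room-temperature development before reading.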
SW480 rereplic = inducers of DNA re-replication in SW480 colon cancer cells; 1.8% of 340,000 active; SW480 DNA re-replication, Hoechst DNA content imaging, 48 h; Potency, µM (series often up to 46.1 µM), inactives show at the highest dose re-replication activation, most hits filed as activators; also: potency is read from the fitted curve at half-maximal effect; % of control where 0% means no effect; nearly all actives have a fitted effect of over 55% in size
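DNA re-replication was detected as more nuclei of elevated Hoechst intensity after 48 hr exposure to compound (23 nL pinned per well of 250 cells).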
ASM inhibitor = inhibitors of human secretory acid sphingomyelinase | AID 504937 | 0.006% of 340,000 active | placental ASM, HMU-PC fluorogenic substrate, 60 min | Potency, µM (titrated, usually from 57.5 µM), for inactives: at the top dose activity change, negative = inhibition, usual class: inhibitors | P17405; also: potency is read from the fitted curve at half-maximal effect
Target sequence (P17405 47-631 limits assumed): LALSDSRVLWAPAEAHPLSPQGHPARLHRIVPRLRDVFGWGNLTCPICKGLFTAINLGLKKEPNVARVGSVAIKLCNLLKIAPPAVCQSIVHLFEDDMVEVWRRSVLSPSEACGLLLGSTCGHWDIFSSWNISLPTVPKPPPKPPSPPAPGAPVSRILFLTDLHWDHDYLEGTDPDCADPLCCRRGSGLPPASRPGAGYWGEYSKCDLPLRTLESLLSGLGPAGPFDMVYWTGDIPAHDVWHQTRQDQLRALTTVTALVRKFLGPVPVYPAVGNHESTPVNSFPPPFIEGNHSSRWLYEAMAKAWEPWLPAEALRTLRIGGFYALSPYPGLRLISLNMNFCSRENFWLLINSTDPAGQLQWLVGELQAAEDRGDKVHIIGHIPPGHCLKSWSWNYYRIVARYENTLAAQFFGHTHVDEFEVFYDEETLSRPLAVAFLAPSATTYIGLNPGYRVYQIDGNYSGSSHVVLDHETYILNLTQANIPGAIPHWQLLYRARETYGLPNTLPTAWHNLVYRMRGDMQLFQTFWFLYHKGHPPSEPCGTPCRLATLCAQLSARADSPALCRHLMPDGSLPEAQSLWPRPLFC
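Human placenta-derived ASM enzyme was preincubated with compound for 10 minutes at room temperature, then given fluorogenic substrate HMU-PC0 (9 uM final) for 60 minutes at 37 °C; a pH 10 stop preceded fluorescence reading at Ex 386/Em 447 nm.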
KB-V1 MDR tox = KB-V1 MDR subline cytotoxicity; KB-V1 MDR cells viability, CellTiter-Glo, 72 h; Potency, µM (highest dose often 46.1 µM), hits mostly cytotoxic; 3.4% of 400,000 active; AID 1347076; also: potency is read from the fitted curve at half-maximal effect; % is scaled to controls: 0 for no effect and ±100 for the full control effect; nearly all actives have a fitted effect of over 60% in size
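qHTS viability screen in drug-selected KB-V1 MDR cells: 72 h compound treatment at 37 degrees C, ATP luminescence end point.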
KB-3-1 cytotox = KB-3-1 parental cell cytotoxicity; 1.4% of 400,000 active; Potency, µM (top dose mostly 46.1 µM), actives largely listed as cytotoxic; KB-3-1 viability, CellTiter-Glo ATP luminescence, 72 h; also: potency is read from the fitted curve at half-maximal effect; % is scaled to controls: 0 for no effect and ±100 for the full control effect; nearly all actives have a fitted effect of over 60% in size
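Multi-concentration cytotoxicity screen in KB-3-1 cells grown in DMEM lacking phenol red with 10% FBS. After 72 h at 37 °C with compound, ATP-dependent luminescence was recorded.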
The depositor's hits bear a star; i = inactive; ? = inconclusive; nt = not tested or not shown; [ ] = remark or other dose. Unless noted, calls follow the shape of the dose curve; as a rule, active = well fitted curve in the direction sought with a large enough effect; inconclusive = small, poorly fitted or top-dose-only effect, or another doubt; inactive = no such curve, though single readings can be large; an effect the other way counts as inactive or inconclusive.

SMILES	MCF10A rerep	Giardia killer	SW480 rereplic	ASM inhibitor	KB-V1 MDR tox	KB-3-1 cytotox
CC(=O)NC1=C(C#N)C(c2ccccc2)c2c(ccc3ccccc23)O1 (configuration not stated)	1.8µM*	-14	?	-10%	6.5µM*	18µM*
COc1cccc(/C=C2/Sc3ccc(C(=O)NCCN4CCCCCC4)cc3NC2=O)c1	21µM*	-16	?	-15%	i	i
CCc1ccccc1Nc1ncnc2c1cnn2-c1ccc(Cl)cc1	nt	nt	nt	nt	i	i
CCCn1c(=NC(=O)c2ccco2)c(C(=O)OCC)cc2c(=O)n3ccccc3nc21	-14%	0	-2%	357%	i	i
Cn1ncc(N=Cc2ccccc2)c1C(=O)Nc1cccc(Cl)c1	18µM*	1	?	-24%	?	?
COc1ccc(-n2nc([N+](=O)[O-])c(=NC3CCN(Cc4ccccc4)CC3)n2O)cc1	9%	-82*	?	-9%	?	?
CCOc1ccccc1OCC(=O)Nc1ccc(S(=O)(=O)Nc2nc(C)cc(C)n2)cc1	16%	8	-6%	13%	18µM*	i
CCOCCCNC(=O)C1CCN(S(=O)(=O)c2c(C)noc2/C=C\c2ccc(OC)cc2)CC1	11%	7	5%	29%	18µM*	i
COc1ccc(NC(=O)COC(=O)c2c3c(nc4ccccc24)CCCC3)cc1	?	4	0%	-12%	?	?
CC(C)(C)NC(=O)C(c1ccc(-c2ccccc2)cc1)N(C[C@H]1CC[C@@H]([C@@H]2CC[C@H](CO)O2)O1)C(=O)c1cccc(Cl)c1 (some centres not stated)	?	-19	10%[9.22 µM]	-12%	i	15µM*
O=C(Nc1nc2ccc(F)cc2s1)c1ccccn1	18µM*	-29	5.2µM*	-1%	i	?
COc1ccc(-c2nc(SC(C)C(=O)NCC3CCCO3)n[nH]2)cc1 (configuration not stated)	13µM*	8	16µM*	4%	i	?
Cc1ccc(C(=O)N2CCN(c3ccc(NC(=O)c4ccc5c(c4)OCCO5)cc3)CC2)cc1	17%	-12	0%	-2%	?	?
CC(C)(C)c1nc(SCC(=O)c2ccccc2)c2ccccc2n1	?	-1	-1%	-6%	?	i
COc1ccc2c(c1)C(CC(C)=O)N(c1ccc(-c3cccs3)cc1)C(c1ccsc1)=C2 (configuration not stated)	nt	nt	nt	nt	i	10µM*
O=C(Nc1cccc(NC(=O)c2ccc(-c3cccc(Br)c3)o2)c1)c1ccco1	21%	0	?	?	23µM*	i
Cn1nc(Cc2n[nH]c(=S)n2C)c2ccccc2c1=O	?	-2	?	-5%	i	i
Cc1c(Cl)c([N+](=O)[O-])nn1CCCC(=O)Nc1ccc(Cl)cc1Cl	4%	2	-1%	-3%	?	i
C[C@H](CO)N1C[C@H](C)[C@@H](CN(C)Cc2ccccc2)Oc2c(NC(=O)Cc3ccccc3)cccc2C1=O	?	-11	-5%	1%	?	23µM*
C/C(=N\OCC(=O)NC12CC3CC(CC(C3)C1)C2)c1cc2ccccc2o1	21µM*	-6	?	-19%	i	i
CCNC(=O)NC(=O)CSc1nc2ccccc2n1CC(C)C	5%	-7	-3%	-1%	2.9µM*	i
Cc1cc(C)cc(N=Cc2ccc([N+](=O)[O-])s2)c1	21µM*	-14	3.7µM*	-1%	?	?
C/C=C(/C)C(=O)O[C@@H]1c2c(ccc3ccc(=O)oc23)OC(C)(C)[C@@H]1OC(=O)/C(C)=C\C	?	-25	?	-11%	?	?
Cc1cccc(C(=O)n2nc(-c3cccnc3)nc2NCc2ccccc2)c1	nt	nt	nt	nt	i	i
COc1ccc(NC(=O)CSc2nnc(Cc3cccn3C)n2CCc2ccccc2)cc1OC	2%	-21	-6%	-2%	15µM*	i
SMILES	MCF10A rerep	Giardia killer	SW480 rereplic	ASM inhibitor	KB-V1 MDR tox	KB-3-1 cytotox
O=C(NC1CCCC1)c1cc(Nc2cccc(C(F)(F)F)c2)nc2ccccc12	nt	nt	nt	nt	i	i
Cc1ccc(NC(=O)CCc2c(C)nc3nc(C)nn3c2C)c(Cl)c1	nt	nt	nt	nt	i	i
O[C@@H]1CN(CC2CCCCC2)[C@@H](c2ccccc2)C[C@H]1n1cc(-c2ccc(F)cc2)nn1	nt	nt	nt	nt	i	16µM*
CCOc1ccc(CNC(=O)c2ccc(-c3nc(CSc4ccc(C)cc4)c(C)o3)cc2)cc1	nt	nt	nt	nt	i	i
CCCCN(Cc1cc2cc(C)ccc2[nH]c1=O)C(=O)c1cccc(Cl)c1	nt	nt	nt	nt	i	i
Cc1cc(C)c(NC(=O)Cn2c(=O)n(CCC(=O)N3CCc4ccccc4C3)c(=O)c3ccccc32)c(C)c1	nt	nt	nt	nt	?	i
Cc1ccc(C(=O)Nc2ncc(Cc3ccccc3)s2)o1	?	?	-20%	-2%	i	3.5µM*
O=C1NC(=S)SC1=Cc1ccccc1Br	15µM*	2	1%	-6%	i	?
O=c1c2ccccc2nc2n1CCc1c-2[nH]c2ccccc12	8%	?	3%	78%	?	i
Cc1sc(N)nc1-c1cccc([N+](=O)[O-])c1	nt	-23	nt	nt	i	i
CSc1cc(-c2ccc(Cl)cc2)n(Cc2ccccc2)c(=O)c1C#N	15%	-2	-3%	-2%	i	16µM*
COc1cc(C(=O)/C=C/Nc2ccc(NC(C)=O)cc2)cc(OC)c1OC	13µM*	10	2%	4%	21µM*	i
Cc1ccc(CNC(=O)CN2CCCN(Cc3ccc(F)cc3)S2(=O)=O)cc1	nt	nt	nt	nt	i	i
Cc1ccccc1OCc1nc2ccccc2c(=O)n1/N=C/c1cn[nH]c1-c1ccccc1	?	-8	?	-6%	13µM*	?
Cc1ccc2c(c1)C/C(=C/c1ccc(N(C)C)cc1)C2=O	nt	nt	nt	nt	i	i
CCCCN1C(=O)/C(=C2/Sc3ccccc3N2C)S/C1=N\c1ncn[nH]1	15%	-1	15µM*	8%	?	?
